Assay outcomes as filed in PubChem BioAssay.
HDAC3 inhib: inhibitors of human histone deacetylase 3; O15379; recombinant HDAC3, fluorogenic peptide/trypsin coupled, fluorescence; inhibition, % at 8.3 µM; 320,000 tested, 0.15% active; in the data active = inhibition above about 26%, passing the limit was not always enough
A3G deaminase: inhibitors of human APOBEC3G DNA deaminase. recombinant A3G, ssDNA deamination FAM/TAMRA fluorescence. inhibition, % at 20 µM. 330,000 tested, 0.28% active. AID 493012;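 active = inhibition of at least 40% at 20 µM, with no more than 30% in the related APOBEC3A deaminase screen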;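 note: plate controls were DMSO wells with A3G for no effect and wells lacking A3G enzyme for full effect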
Target sequence (Q9HC16 whole entry, looked up): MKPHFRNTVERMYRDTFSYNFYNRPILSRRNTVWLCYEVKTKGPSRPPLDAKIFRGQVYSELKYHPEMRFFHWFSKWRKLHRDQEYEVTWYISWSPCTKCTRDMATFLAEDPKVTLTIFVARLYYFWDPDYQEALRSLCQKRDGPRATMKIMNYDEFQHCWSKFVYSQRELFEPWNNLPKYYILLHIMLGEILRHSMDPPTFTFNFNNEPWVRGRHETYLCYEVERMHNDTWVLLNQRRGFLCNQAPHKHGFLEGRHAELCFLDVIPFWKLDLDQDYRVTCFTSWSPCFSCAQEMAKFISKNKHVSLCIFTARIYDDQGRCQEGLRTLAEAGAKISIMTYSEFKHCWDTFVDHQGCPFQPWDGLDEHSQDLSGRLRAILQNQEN
APOBEC3A inh: human APOBEC3A DNA deaminase inhibition. 330,000 tested, 0.41% active. recombinant A3A, FAM/TAMRA ssDNA deamination fluorescence. inhibition, % at 20 µM. P31941. AID 493011;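 active = at least 40% inhibition at 20 µM here, with at most 30% in a related deaminase screen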;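 note: plate controls were A3A with DMSO for no effect and wells lacking A3A enzyme for full effect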
Target sequence (P31941 whole entry, looked up): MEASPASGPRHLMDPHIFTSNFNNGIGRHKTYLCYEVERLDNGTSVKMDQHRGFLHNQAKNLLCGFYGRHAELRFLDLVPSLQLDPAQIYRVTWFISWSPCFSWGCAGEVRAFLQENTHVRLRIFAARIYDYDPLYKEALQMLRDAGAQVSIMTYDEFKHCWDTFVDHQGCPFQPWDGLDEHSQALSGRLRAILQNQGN
LANA-H2A inh: blocks KSHV LANA binding to histone H2A/H2B; cell-free LANA-H2A/H2B peptide, fluorescence polarization; inhibition, % (test concentration not listed); 320,000 tested, 0.6% active; AID 2629; in the data active = inhibition mostly above about 10%, no sharp cut-off; inactive = mostly below about 6.7%
A3A conf: APOBEC3A (human) deaminase inhibition, confirmed. shares compounds with APOBEC3A inh. recombinant A3A, ssDNA deaminase UDG fluorescence assay. inhibition, % at 20 µM. 1,400 tested, 63% active. AID 493151;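 active = inhibition reaching a set limit, 80% of the first screen's cutoff, at 20 µM in any replicate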;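 note: plate controls were DMSO wells with A3A for no effect and wells lacking A3A enzyme for full effect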
UDG ctr A3A: inhibits UDG, flagging false APOBEC3A inhibitors | AID 504714 | shares compounds with APOBEC3A inh | 1,000 tested, under 10 active | UDG counterscreen, FAM/TAMRA uracil oligo fluorescence | inhibition, % at 20 µM; call rule not given here
Starred values were filed as active, the others as inactive. Hits are enriched below; roughly 1.4% of the tested compounds scored in any of these assays.

How did CC1CCN(C(=O)COc2ccc3ccccc3c2Br)CC1 do in these assays?
HDAC3 inhib: -4; A3G deaminase: 0; APOBEC3A inh: 2; LANA-H2A inh: -2

What do the screens show for `O=C(O)C1C2C=CC(C2)C1C(=O)N1CCN(C/C=C/c2ccccc2)CC1` (stereo not given)?
HDAC3 inhib: 1; A3G deaminase: 0; APOBEC3A inh: 47*; LANA-H2A inh: -2; A3A conf: 1

Results for COc1ccc(OCC(=O)Nn2c(-c3ccc(OC)cc3)nc3ccccc3c2=O)cc1 ?
HDAC3 inhib: 3; A3G deaminase: 3; APOBEC3A inh: 2; LANA-H2A inh: 2

Results for CN1/C(=C/c2cccc[n+]2C)Sc2ccccc21 ?
HDAC3 inhib: 13; A3G deaminase: 21; APOBEC3A inh: 62*; LANA-H2A inh: -55; A3A conf: 87*; UDG ctr A3A: -1

How did CCc1nn(CCCC(=O)N2CCC(C)CC2)c(=O)c2cc3occc3n12 do in these assays?
HDAC3 inhib: 1; A3G deaminase: -2; APOBEC3A inh: 40*; LANA-H2A inh: 0; A3A conf: -7; UDG ctr A3A: -1

What do the screens show for `Cc1n[nH]c(C)c1S(=O)(=O)N1CCC(C(=O)N2CCn3c2nc2ccccc23)CC1`?
HDAC3 inhib: 0; A3G deaminase: -4; APOBEC3A inh: 98*; LANA-H2A inh: -1; A3A conf: -6; UDG ctr A3A: -4

Results for Cc1cccc(NC(=O)CSc2ncnc3nc[nH]c23)c1C ?
HDAC3 inhib: -1; A3G deaminase: 8; APOBEC3A inh: 34; LANA-H2A inh: -2

What do the screens show for `O=S(=O)(Nc1cc(S(=O)(=O)N2CCOCC2)ccc1Cl)c1ccccc1`?
HDAC3 inhib: 2; A3G deaminase: -7; APOBEC3A inh: -5; LANA-H2A inh: 4

Results for COC(=O)CCC(=O)OC1(C)C(=O)C=C2C=C(C3CC3)N(C3CCCCC3)C=C2C1=O (stereo not given) ?
HDAC3 inhib: -7; A3G deaminase: -9; APOBEC3A inh: 48*; LANA-H2A inh: -1; A3A conf: -5; UDG ctr A3A: -2

What do the screens show for `COc1ccc(-c2cc(C(=O)N(C)Cc3nc4ccccc4c(=O)[nH]3)c3ccccc3n2)cc1OC`?
HDAC3 inhib: -2; A3G deaminase: -7; APOBEC3A inh: -2; LANA-H2A inh: 1

What do the screens show for `CC(=O)Nc1ccc(OCc2nnc(-c3ccc(Cl)cc3)o2)cc1`?
HDAC3 inhib: -1; A3G deaminase: -18; APOBEC3A inh: -4; LANA-H2A inh: 3

How did Cc1ccc(N2C(SCC(=O)O)=NC(=Nc3cccc(C)c3)C23CCCC3)cc1 do in these assays?
HDAC3 inhib: 10; A3G deaminase: 5; APOBEC3A inh: 44*; LANA-H2A inh: 0; A3A conf: 15*; UDG ctr A3A: -2

How did C/C(=N\NC(=O)c1c(Cl)cnn1C)c1cccnc1 do in these assays?
A3G deaminase: -7; APOBEC3A inh: -1

What do the screens show for `COc1ccc([N+](=O)[O-])cc1CSc1ccccn1`?
HDAC3 inhib: -4; A3G deaminase: 7; APOBEC3A inh: 52*; LANA-H2A inh: -6; A3A conf: 46*; UDG ctr A3A: 2

What do the screens show for `C[N+]1(CC(O)c2ccccc2)CCCCCC1` (stereo not given)?
HDAC3 inhib: 12; A3G deaminase: 24; APOBEC3A inh: 69*; LANA-H2A inh: -1; A3A conf: 64*; UDG ctr A3A: 3

Results for CCCc1cc(=O)oc2cc(C)cc(OCc3nn[nH]n3)c12 ?
HDAC3 inhib: -36; A3G deaminase: -6; APOBEC3A inh: -4; LANA-H2A inh: 1

Results for CCN(CC)c1cc(C)c2ccccc2n1 ?
HDAC3 inhib: 2; A3G deaminase: 16; APOBEC3A inh: 57*; LANA-H2A inh: -1; A3A conf: 7

How did O=c1cc(CSc2nnc(-c3cccs3)n2Cc2ccccc2)nc2sc3ccccc3n12 do in these assays?
HDAC3 inhib: 2; A3G deaminase: 22; APOBEC3A inh: 47*; LANA-H2A inh: 1; A3A conf: 24

What do the screens show for `CCc1nnc(NC(=O)C2CCN(C(=O)c3ccco3)CC2)s1`?
HDAC3 inhib: -2; A3G deaminase: -2; APOBEC3A inh: -1; LANA-H2A inh: -1

How did COc1ccc(C2=[N+](C)CCn3cccc32)c(OC)c1 do in these assays?
HDAC3 inhib: 12; A3G deaminase: 14; APOBEC3A inh: 63*; LANA-H2A inh: 4; A3A conf: 73*; UDG ctr A3A: 3

What do the screens show for `COc1ccc(N2CCN(C(=O)Cc3ccc(S(=O)(=O)N4CCOCC4)s3)CC2)cc1`?
HDAC3 inhib: 2; A3G deaminase: 10; APOBEC3A inh: 49*; LANA-H2A inh: 6; A3A conf: 25

Results for COc1cccc(NC(=O)c2ccc(NC(=O)C(C)(C)C)cc2)c1 ?
HDAC3 inhib: 5; A3G deaminase: -3; APOBEC3A inh: 2; LANA-H2A inh: 0

What do the screens show for `COc1ccc2[nH]c(=O)c(CN(C(=O)c3ccco3)C(C)C)cc2c1`?
HDAC3 inhib: 4; A3G deaminase: 26; APOBEC3A inh: 56*; LANA-H2A inh: 7; A3A conf: 61*; UDG ctr A3A: 6

What do the screens show for `CC[n+]1c(C)n(-c2ccccc2)c2ccc(C(=O)OC)cc21`?
HDAC3 inhib: 1; A3G deaminase: 12; APOBEC3A inh: 44*; LANA-H2A inh: -3; A3A conf: 40*; UDG ctr A3A: -3

What do the screens show for `O=C(Nc1ccc(F)cc1F)c1noc2c1CCC2`?
HDAC3 inhib: 9; A3G deaminase: 15; APOBEC3A inh: 50*; LANA-H2A inh: -6; A3A conf: 33*

What do the screens show for `C[C@@H]1NS(=O)(=O)[C@H]2C[C@@H]3C=C[C@]2(O3)[C@H]1OC(=O)c1ccc(C(C)(C)C)cc1`?
HDAC3 inhib: 6; A3G deaminase: -6; APOBEC3A inh: 1; LANA-H2A inh: -4

How did CC(C)Cc1nnc(NC(=O)Nc2ccccc2)s1 do in these assays?
HDAC3 inhib: -1; A3G deaminase: -4; APOBEC3A inh: 70*; LANA-H2A inh: 2; A3A conf: 1; UDG ctr A3A: 4

Results for O=C1NC(Cc2ccccc2)c2nc3ccccc3c(=O)n2-c2ccc(Cl)cc21 (stereo not given) ?
HDAC3 inhib: 15; A3G deaminase: -8; APOBEC3A inh: -5; LANA-H2A inh: -2

Results for Cc1ccccc1-c1nnc(SCC(=O)N(C)C2CCS(=O)(=O)C2)n1C (stereo not given) ?
HDAC3 inhib: 8; A3G deaminase: -3; APOBEC3A inh: 3; LANA-H2A inh: -8

How did COCCCNC(=O)C[C@H]1C[C@H](C(=O)N2CCOCC2)[C@@]2(C)c3[nH]c4cc(CCC(=O)N(C)C)ccc4c3CCN2C1=O do in these assays?
A3G deaminase: 3; APOBEC3A inh: 0

Results for COc1ccc(C(CC(=O)N2CCCCC2)c2c(OC)cc(OC)c3c(-c4ccccc4)cc(=O)oc23)cc1 (stereo not given) ?
HDAC3 inhib: inconclusive; A3G deaminase: 22; APOBEC3A inh: 72*; LANA-H2A inh: 0; A3A conf: 73*; UDG ctr A3A: 4
